Reference: PubChem BioAssay (EPA / NIEHS)
Where “and” joins values, the source holds several entries; their conditions need not be identical. Equal entries are not always repeated. Records with an inconclusive call do not appear. Some structures have more than one record in an assay (separate samples or runs), and their calls can disagree. Calls of active or inactive are those of the source. Rule for the calls, unless noted: active = hit-call score of the fitted dose curve at least 0.9, where 1 is the maximum; inactive = score below 0.9.

Legend:
[1] = CCTE_Shafer_MEA_acute_AB: CCTE's Alamar Blue Assay for Cytotoxicity in the Neural Acute Assay, Shafer Lab (AID 2284069; active = hit-call score of the fitted dose curve at least 0.9, where 1 is the maximum;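 note: active compounds lower the viability signal compared with DMSO wells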)
In short: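 Resazurin reduction (CellTiter Blue, 1:6 in fresh medium) read at ex 544/em 590 nm marks viability loss relative to DMSO. Cells: primary rat cortical neuron networks on microelectrode arrays, treated after baseline recording at 13 or 15 days in vitro.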

[2] = target: Estrogen receptor (Homo sapiens) (UniProt P03372); assay: CCTE_Deisenroth_AIME_384WELL_LUC_Shift: CCTE's 384-well Estrogen Receptor Transactivation Assay with AIME metabolic competence data shift (ERTA luciferase; difference in metabolism positive and negative), Deisenroth Lab (AID 2284041);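 note: shift is response with S9 minus without S9 so positive means metabolism raised ER signal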
Estrogen receptor (Homo sapiens), sequence (P03372 whole entry, looked up): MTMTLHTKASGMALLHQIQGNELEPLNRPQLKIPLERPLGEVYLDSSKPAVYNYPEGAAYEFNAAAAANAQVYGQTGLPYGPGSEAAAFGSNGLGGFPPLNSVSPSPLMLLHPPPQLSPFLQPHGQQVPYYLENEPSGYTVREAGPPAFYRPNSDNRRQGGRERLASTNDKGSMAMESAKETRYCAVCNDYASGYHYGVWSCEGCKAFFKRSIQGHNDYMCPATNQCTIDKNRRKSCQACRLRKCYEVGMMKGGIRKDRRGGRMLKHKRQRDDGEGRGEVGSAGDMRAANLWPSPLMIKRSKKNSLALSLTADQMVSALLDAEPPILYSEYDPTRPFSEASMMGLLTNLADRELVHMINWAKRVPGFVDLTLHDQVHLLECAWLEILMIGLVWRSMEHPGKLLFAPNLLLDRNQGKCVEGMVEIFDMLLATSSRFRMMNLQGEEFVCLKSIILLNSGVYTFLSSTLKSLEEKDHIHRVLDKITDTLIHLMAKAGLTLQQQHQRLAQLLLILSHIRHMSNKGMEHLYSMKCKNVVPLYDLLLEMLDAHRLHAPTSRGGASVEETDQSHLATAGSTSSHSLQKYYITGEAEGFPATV
In short: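 Chemicals (0.002–200 uM, 10 points) pre-incubated 2 h with alginate-encapsulated induced male Sprague Dawley rat liver S9 or S9-free, then medium applied 24 h to VM7Luc4E2 cells; luciferase. Endpoint is per-concentration difference, S9-positive minus negative.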

DIO2 (gene 1734) = assay: CCTE_GLTED_hDIO2: CCTE's human Deiodinase 2 (DIO2) Inhibition Assay, Great Lakes Toxicology and Ecology Division (GLTED) Lab (AID 2284050; active = hit-call score of the fitted dose curve at least 0.9, where 1 is the maximum)
In short: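 Cell-free human DIO2 incubated 3 h with chemical; liberated iodide quantified by Sandell-Kolthoff absorbance. Triplicate plates; loss of signal fitted vs DMSO.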

DIO3 (gene 1735) = assay: CCTE_GLTED_hDIO3: CCTE's human Deiodinase 3 (DIO3) Inhibition Assay, Great Lakes Toxicology and Ecology Division (GLTED) Lab (AID 2284055; active = hit-call score of the fitted dose curve at least 0.9, where 1 is the maximum;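 for AC50: potency is for inhibition seen as loss of released iodide signal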)
In short: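 Human DIO3 from an adenovirus expression system is incubated 3 h with test chemical. Released iodide is quantified by Sandell-Kolthoff absorbance, in triplicate plates. Loss of signal is fitted relative to DMSO.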

[3] = CCTE_Shafer_MEA_dev_burst_rate: CCTE's Neural Network Formation Assay for Burst Rate, Shafer Lab (AID 2284042);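 for AC50: potency for loss of burst rate below DMSO control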
In short: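 Exposure ran continuously over 12 days of network development in rat cortical cultures, with compound refreshed during full media changes on DIV 5 and 9. Single-electrode bursts per recording time, well-mean over active electrodes, trapezoidal AUC across days 5–12, fitted downward relative to DMSO.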

[4] = CCTE_Shafer_MEA_dev_bursting_electrodes_number: CCTE's Neural Network Formation Assay for Number of Bursting Electrodes, Shafer Lab (AID 2284043; active = hit-call score of the fitted dose curve at least 0.9, where 1 is the maximum;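 for AC50: potency is for loss of bursting electrodes relative to DMSO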)
In short: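 Primary rat cortical neurons plated on 16-electrode MEA wells, exposed from day 0 with compound renewed at DIV 5 and 9. Electrodes bursting ≥1 burst per 2 min counted on days 5, 7, 9 and 12; trapezoidal AUC across days, fitted for loss versus DMSO.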

[5] = CCTE_Shafer_MEA_dev_per_burst_interspike_interval: CCTE's Neural Network Formation Assay for Burst Interspike Interval, Shafer Lab (AID 2284044);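 note: mean spike spacing inside bursts as AUC over recordings on days 5 7 9 12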;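 for AC50: potency for a decrease of within-burst interspike interval below DMSO level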
In short: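 Developmental network-formation MEA in primary rat cortical cultures with exposure spanning days 0–12. Within-burst ISI is averaged per well and integrated across recording days by area under the curve, with DMSO as negative control baseline.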

[6] = CCTE_Shafer_MEA_dev_burst_duration_mean: CCTE's Neural Network Formation Assay for Mean Burst Duration, Shafer Lab (AID 2284045);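 for AC50: curve fitted for loss meaning shorter burst duration than DMSO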
In short: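 Primary rat cortical neurons on 48-well 16-electrode MEA plates, exposed from day 0 with renewal at DIV 5 and 9; spontaneous activity recorded on days 5, 7, 9, 12. Well-mean burst duration across bursting electrodes, collapsed as trapezoidal AUC; DMSO baseline.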

[7] = CCTE_Shafer_MEA_dev_interburst_interval_mean: CCTE's Neural Network Formation Assay for Mean Interburst Interval, Shafer Lab (AID 2284046);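 note: well-mean interburst interval of bursting electrodes as AUC over four recording days; curve fitted for decrease in interburst interval relative to DMSO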
In short: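 Primary rat cortical neurons on PEI-coated 48-well MEA plates (laminin added with cells at plating) (16 electrodes/well), exposed from plating day 0 with renewal at DIV 5 and 9. Mean inter-burst interval averaged over bursting electrodes, AUC across days 5, 7, 9, 12; DMSO baseline.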

[8] = CCTE_Shafer_MEA_dev_inter_network_spike_interval_mean: CCTE's Neural Network Formation Assay for Mean Inter-network Spike Interval, Shafer Lab (AID 2284047);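 for AC50: potency for a decrease in mean inter-network spike interval below DMSO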
In short: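 Mean time between consecutive network-spike peaks, recorded extracellularly (adaptive spike detection) on DIV 5, 7, 9 and 12, summarized as trapezoidal AUC. Rat cortical cultures on MEAs dosed continuously days 0–12, re-dosed at feeds; loss-of-signal fit relative to DMSO.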

[9] = CCTE_Shafer_MEA_dev_network_spike_peak: CCTE's Neural Network Formation Assay for Mean Number of Electrodes in Network Spike, Shafer Lab (AID 2284049);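 for AC50: fitted for loss of signal meaning fewer electrodes in network spikes than DMSO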
In short: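 Network-spike peak electrode count from recordings on days 5, 7, 9 and 12 was combined as trapezoidal area under the curve. Rat cortical cultures were treated continuously from plating, with compound renewed at each feed (DIV 5, 9); fits versus DMSO.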

[10] = CCTE_Shafer_MEA_dev_spike_duration_mean: CCTE's Neural Network Formation Assay for Mean Spike Duration, Shafer Lab (AID 2284051);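 note: mean network spike duration pooled as area under curve over DIV 5 to 12 recordings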;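 for AC50: potency for a decrease in mean network spike duration versus DMSO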
In short: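 Spontaneous activity was recorded on days 5, 7, 9 and 12 from rat cortical cultures grown on microelectrode arrays and dosed continuously from day 0, with media and compound renewed after the DIV 5 and 9 recordings. Network-spike duration was collapsed by area under the curve.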

[11] = CCTE_Shafer_MEA_dev_network_spike_duration_std: CCTE's Neural Network Formation Assay for Standard Deviation of Network Spike Duration, Shafer Lab (AID 2284052);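 note: hits are decreases in network spike duration SD versus DMSO vehicle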
In short: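 Network spike duration variability was collapsed across recordings on days 5, 7, 9 and 12 by trapezoidal area-under-curve and fitted downward against DMSO. Cultures were rat cortical neurons on PEI-coated MEA plates, dosed continuously from plating, refed with compound DIV 5/9.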

[12] = CCTE_Shafer_MEA_dev_per_network_spike_spike_number_mean: CCTE's Neural Network Formation Assay for Mean Number of Spikes in a Network Spike, Shafer Lab (AID 2284053);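 for AC50: fitted as decrease in spikes per network spike relative to DMSO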
In short: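 Mean spike count within each network spike, taken in a 0.05 s window at its peak, was recorded on days 5, 7, 9 and 12 and integrated as trapezoidal area under the curve. Rat cortical cultures on MEA plates received continuous compound from day 0, refreshed at medium changes on DIV 5 and 9.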

[13] = CCTE_Shafer_MEA_dev_per_network_spike_spike_percent: CCTE's Neural Network Formation Assay for Percent of Spikes in a Network Spike, Shafer Lab (AID 2284054)
In short: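 Rat primary cortical neurons were grown on 48-well MEA plates (16 electrodes/well), exposed from plating day 0 through day 12, with treatment renewed on DIV 5 and 9. Percent of spikes within 0.05 s network-spike peaks was measured, summarised as AUC across days 5, 7, 9, 12.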

[14] = CCTE_Shafer_MEA_dev_LDH: CCTE's Lactate Dehydrogenase Assay for Cytotoxicity in the Neural Network Formation Assay, Shafer Lab (AID 2284068; active = hit-call score of the fitted dose curve at least 0.9, where 1 is the maximum;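 note: exposure for twelve days from plating with re-dosing on DIV 5 and 9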)
In short: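 Primary rat cortical neurons were cultured on PEI-coated MEA plates and exposed from plating through day 12, with compound renewed at medium changes on DIV 5 and 9. LDH activity was read spectrophotometrically; loss of signal versus DMSO indicates reduced viability.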

[15] = CCTE_Shafer_MEA_dev_AB: CCTE's Alamar Blue Assay for Cytotoxicity in the Neural Network Formation Assay, Shafer Lab (AID 2284083; active = hit-call score of the fitted dose curve at least 0.9, where 1 is the maximum;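 note: resazurin reduction fluorescence as viability of cultured neurons; twelve days of exposure from plating with re-dosing on DIV 5 and 9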)
In short: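 Resazurin fluorescence, relative to DMSO, gauges viability after twelve days of exposure that began at plating of rat cortical neurons (1.5 x 10^5 cells/well, 48-well MEA); treatment renewed with full medium exchange on DIV 5 and 9.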

[16] = CCTE_Shafer_MEA_dev_network_spike_number: CCTE's Neural Network Formation Assay for Number of Network Spikes, Shafer Lab (AID 2284048);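 for AC50: fit as a loss of signal meaning fewer network spikes than DMSO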
In short: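 Primary rat cortical neurons on PEI/laminin 48-well MEA plates, dosed from plating day 0 for 12 days, renewed at DIV 5 and 9. Network spike counts recorded DIV 5, 7, 9, 12, collapsed as trapezoidal AUC; DMSO baseline.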

[17] = UKN5_HCS_SBAD2_cell_viability: Viability Assessment in the University of Konstanz (UKN) Leist Lab Neurite Outgrowth Assay in human iPSC-derived immature Dorsal Root Ganglia Neurons (UKN5) (AID 2284056)
In short: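 iPSC-derived immature peripheral neurons (SBAD2) seeded on Matrigel with CHIR99021, SU5402 and DAPT, dosed 1 h later for 24 h. Viability from Hoechst H-33342 and calcein-AM live staining, high-content imaging; bidirectional fit versus DMSO.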

[18] = UKN5_HCS_SBAD2_neurite_outgrowth: University of Konstanz (UKN) Leist Lab Neurite Outgrowth Assay in human iPSC-derived immature Dorsal Root Ganglia Neurons (UKN5) (AID 2284070); settings: actives raise or lower the signal
In short: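 SBAD2 iPSC-derived immature peripheral neurons on Matrigel, 100.000 cells/cm2, medium with CHIR99021 (1.5 uM), SU5402 (5 uM), DAPT (5 uM); compound added 1 h post-seeding for 24 h. Calcein-AM neurite area by high-content imaging; Hoechst H-33342 viability; bidirectional fit vs DMSO.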

Measured: AC50

CCCCN(CCO)CCO
inactive: [1]

[O-]/[N+](=N\O)c1ccccc1
active: [2] 81 µM

C1CCCNCC1
inactive: [2]

C=C(C)C(=O)OCCC(C)OC(=O)C(=C)C (configuration not stated)
active: DIO2 (gene 1734) 49.6 µM | DIO3 (gene 1735) 36.9 µM

CCCCC/C=C\C=C\C(=O)OCC
active: DIO2 (gene 1734) 44.2 µM | DIO3 (gene 1735) 26.6 µM

CCC(=O)OC(C)(C)C1CC=C(C)CC1 (configuration not stated)
inactive: [2]

N[C@@H](CCC(=O)O)C(=O)O
not listed: [1] | [2] | DIO2 (gene 1734) | DIO3 (gene 1735) | [16] | [17] | [18]
inactive: all other assays above

O=C(OCc1ccccc1)c1ccccc1O
active: [2] 37.2 µM

CC(C)(CO)CO
inactive: [1]

CC(=O)OC/C=C(C)/C=C/C=C(C)/C=C/C1=C(C)CCCC1(C)C
active: DIO2 (gene 1734) 52.6 µM | DIO3 (gene 1735) 37.8 µM
inactive: [2]

CC/C(=C(\c1ccccc1)c1ccc(OCCN(C)C)cc1)c1ccccc1
inactive: DIO3 (gene 1735) | [1]
active: [3] 122 nM | [4] 0.203 µM | [5] 307 nM | [6] 30.4 nM | [7] 1.03 µM | [8] 57.8 nM | [16] 1.87 µM | [9] 0.209 µM | DIO2 (gene 1734) 46.5 µM and 46.3 µM | [10] 350 nM | [11] 273 nM | [12] 66.8 nM | [13] 3.89 µM | DIO3 (gene 1735) 84.2 µM | [14] 2.87 µM | [15] 5 µM

CCCCC(CC)COC(=O)COc1ccc(Cl)cc1C (configuration not stated)
not listed: [1] | [2] | DIO2 (gene 1734) | DIO3 (gene 1735) | [14] | [15] | [17] | [18]
inactive: all other assays above

CCCCCCCCOC(=O)c1ccc(O)cc1
active: [2] 36.3 µM | DIO2 (gene 1734) 92.9 µM | DIO3 (gene 1735) 30.7 µM

c1ccc2scnc2c1
not listed: [1] | DIO2 (gene 1734) | DIO3 (gene 1735) | [4] | [15] | [17] | [18]
inactive: all other assays above

N#CCCNCCC#N
not listed: [1] | [2] | DIO2 (gene 1734) | DIO3 (gene 1735) | [15] | [17] | [18]
inactive: all other assays above

CC(C)Cc1ccc(C(C)C(=O)O)cc1 (configuration not stated)
active: [4] 2.98 µM | [7] 0.962 µM | [9] 15 µM | [13] 15 µM | [14] 15 µM | [15] 2.98 µM
not listed: [1] | [2] | DIO2 (gene 1734) | DIO3 (gene 1735)
inactive: all other assays above

C[C@]12CC[C@@H]3c4ccc(O)cc4CC[C@H]3[C@@H]1CC[C@@H]2O
active: [4] 10 µM | [15] 6.6 µM
inactive: [3] | [5] | [6] | [7] | [8] | [16] | [9] | [10] | [11] | [12] | [13] | [14] | [15]

c1ccc(OCCOc2ccccc2)cc1
inactive: [1]

CC(C)C(=O)c1ccccc1
inactive: [2]

OC[C@H]1O[C@@H](O[C@H]2[C@H](O)[C@@H](O)[C@H](O)O[C@@H]2CO)[C@H](O)[C@@H](O)[C@H]1O
inactive: [2]

CCCCCCCCCCCCOCCOS(=O)(=O)O
inactive: [2]

O=C(c1ccc(OCCN2CCCCC2)cc1)c1c(-c2ccc(O)cc2)sc2cc(O)ccc12
active: DIO2 (gene 1734) 99.1 µM
inactive: [1]
